Ten molecules from PubChem BioAssay AID2283112 (EPA ToxCast) can be followed below.

As usually defined, the AC50 is the midpoint of the concentration-response curve, whichever way the signal moves.

The structures appear in SMILES notation. Inconclusive results are not listed. The source made the active and inactive calls. The calls were made as follows: active = hit-call score of the fitted dose curve at least 0.9, where 1 is the maximum; inconclusive = response in the unintended direction; inactive = score below 0.9.

Sequence of rat CYP1A1, Cyp1a1 (gene 24296) (P00185 whole entry, looked up): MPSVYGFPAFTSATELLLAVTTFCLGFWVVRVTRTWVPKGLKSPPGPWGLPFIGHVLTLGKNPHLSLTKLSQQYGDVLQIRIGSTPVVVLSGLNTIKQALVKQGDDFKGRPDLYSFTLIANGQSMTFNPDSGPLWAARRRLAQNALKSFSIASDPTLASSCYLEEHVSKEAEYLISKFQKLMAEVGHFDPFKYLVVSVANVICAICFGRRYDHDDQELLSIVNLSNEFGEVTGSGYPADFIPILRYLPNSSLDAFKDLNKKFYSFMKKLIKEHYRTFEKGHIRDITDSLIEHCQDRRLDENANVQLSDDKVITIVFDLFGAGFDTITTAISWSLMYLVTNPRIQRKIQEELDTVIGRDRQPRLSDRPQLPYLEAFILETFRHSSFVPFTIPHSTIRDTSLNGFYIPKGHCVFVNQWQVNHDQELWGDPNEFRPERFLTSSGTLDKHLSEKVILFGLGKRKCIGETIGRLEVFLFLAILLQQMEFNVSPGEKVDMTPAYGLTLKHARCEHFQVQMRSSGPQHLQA

In this assay the target is rat CYP1A1, Cyp1a1 (gene 24296) (UniProt P00185). Briefly: NVS_ADME_rCYP1A1: NovaScreen (NVS) CYP450-related Enzyme Activity (ADME) Assay for rat CYP1A1. The procedure:
NVS_ADME_rCYP1A1 is a biochemical, single-readout assay that uses extracted gene-proteins from baculovirus-insect cells in a cell-free assay. Measurements were taken 1 hour after chemical dosing in a 96-well plate.NVS_ADME_rCYP1A1 is one of one assay component(s) measured or calculated from the NVS_ADME_rCYP1A1 assay. It is designed to make measurements of enzyme activity, a form of enzyme reporter, as detected with fluorescence intensity signals by Fluorescence technology.Data from the assay component NVS_ADME_rCYP1A1 was analyzed into 1 assay endpoint. This assay endpoint, NVS_ADME_rCYP1A1, was analyzed in the positive analysis fitting direction relative to Acetonitrile as the negative control and baseline of activity. Using a type of enzyme reporter, loss-of-signal activity can be used to understand changes in the enzymatic activity as they relate to the gene Cyp1a1. Furthermore, this assay endpoint can be referred to as a primary readout, because this assay has produced multiple assay endpoints where this one serves a enzymatic activity function. To generalize the intended target to other relatable targets, this assay endpoint is annotated to the cyp intended target family, where the subfamily is xenobiotic metabolism.
Binding assays used specific radioligands (tritiated, iodinated) with non-radioactive competitive displacement ligands in agonist or antagonist protocols (as indicated) and various reference compounds and inhibitors to titrate specific binding to receptors and transporters. Most enzyme assays (CYPs, kinases, phosphatases, proteases, HDACs) used recombinant protein and specific substrates (fluorescence mostly, some colorimetric and radioactive) and inhibitors, followed by a biochemical separation of substrate and product. All assays for the biochemical HTS were initially run in duplicate at a single concentration (10 uM for CYP450 assays and 25 uM for all others). Assay-chemical combinations meeting a pre-defined threshold (e.g., 30% inhibition and other criteria defined below) were then run in singleton concentration-response format with maximum concentration of 20 uM for CYPs and 50 uM for all others. Each assay was run with positive and negative controls, and concurrent controls on every plate. The follow-up (secondary) screen tested active chemical-pairs in concentration series, as well as a few additional assays not tested in the primary screen, some selected negative inactives, and several cases re-run in the concentration series for confirmatory purposes.
For `CCOP(=S)(OCC)SCn1c(=O)oc2cc(Cl)ccc21`, the outcome was inactive. Turning to `CCOP(=S)(OCC)Oc1ccc([N+](=O)[O-])cc1`, the concentration at half-maximal activity (AC50) was 7.95 µM (active).

As to `CC[C@H](C)[C@H]1O[C@]2(C=C[C@@H]1C)C[C@@H]1C[C@@H](C/C=C(\C)[C@@H](O[C@H]3C[C@H](OC)[C@@H](O[C@H]4C[C@H](OC)[C@@H](O)[C@H](C)O4)[C@H](C)O3)[C@@H](C)/C=C/C=C3\CO[C@@H]4[C@H](O)C(C)=C[C@@H](C(=O)O1)[C@]34O)O2` (tested in a mixture with another compound), the result was inactive. Take `COP(=S)(OC)Oc1ccc([N+](=O)[O-])cc1`: the outcome was inactive.

As for `COc1nc(C)nc(NC(=O)NS(=O)(=O)c2ccccc2Cl)n1`, the result was inactive.

With `CCCN(CCOc1c(Cl)cc(Cl)cc1Cl)C(=O)n1ccnc1`, the AC50 was 2.23 µM (active). `COP(=S)(OC)Oc1ccc([N+](=O)[O-])c(C)c1`: the molecule was called inactive. Turning to `CC(C)(C)C(=O)C(Oc1ccc(Cl)cc1)n1cncn1` (stereo not given), the concentration at half-maximal activity (AC50) is 16.9 µM (active). As to `COP(=S)(OC)SCn1nnc2ccccc2c1=O`, the call was inactive. Take `CC[C@H](C)[C@H]1O[C@]2(C=C[C@@H]1C)C[C@@H]1C[C@@H](C/C=C(\C)[C@@H](O[C@H]3C[C@H](OC)[C@@H](O[C@H]4C[C@H](OC)[C@@H](NC)[C@H](C)O4)[C@H](C)O3)[C@@H](C)/C=C/C=C3\CO[C@@H]4[C@H](O)C(C)=C[C@@H](C(=O)O1)[C@]34O)O2`: the call was inactive.
